Hits are enriched below; roughly 3.2% of the tested compounds scored in any of these assays.
Tau fluor cs = Counterscreen qHTS for Inhibitors of Tau Fibril Formation, Fluorescence Polarization; 0.93% of 280,000 active; tau K18 P301L Alexa594 fluorescence, heparin fibrillization; AID 1463, 2008; Potency, µM (highest dose often 57.7 µM), inactives show at the top dose activity change, negative = decrease; also: nearly all actives have a fitted effect of over 55% in size
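Human tau K18 P301L (15 uM unlabeled, 0.24 uM Alexa 594-labeled) in 100 mM sodium acetate pH 7 with 20 uM heparin, 6 hr at 37 C. ThT 30 uM added, 1 hr ambient; Alexa 594 FP and total fluorescence read at 555/632 nm.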
TR SRC2 fluor cs = Total Fluorescence Counterscreen for Inhibitors of the Interaction of Thyroid Hormone Receptor and Steroid Receptor Coregulator 2; TRb/SRC2 Texas Red total fluorescence interference; 0.29% of 280,000 active; AID 1479, 2009; Potency, µM (series often up to 106 µM), for the others: top-dose fluorescence change, negative = quenching; active = well fitted curve in either direction with a large enough effect; inconclusive = small, poorly fitted or top-dose-only effect
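Flags fluorescent or light-absorbing compounds by total fluorescence, S + 2P, at 555 nm excitation and 632 nm emission. Mixture: 20 nM Texas Red SRC2 peptide, 0.6 uM human TRb LBD, 1 uM T3, 5% DMSO; compound exposure 5 h at ambient temperature.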
Tau ThT inhib = qHTS for Inhibitors of Tau Fibril Formation, Thioflavin T Binding. recombinant tau K18 P301L (four-repeat tau fragment), heparin-induced fibrillization, ThT fluorescence. Potency, µM (top dose mostly 57.4 µM), without a hit: at the highest dose activity, negative = inhibition, most hits filed as inhibitors. 2.1% of 270,000 active. AID 1460, 2008; also: nearly all actives have a fitted effect of over 55% in size
Target sequence (P10636 561-689 P618L limits assumed): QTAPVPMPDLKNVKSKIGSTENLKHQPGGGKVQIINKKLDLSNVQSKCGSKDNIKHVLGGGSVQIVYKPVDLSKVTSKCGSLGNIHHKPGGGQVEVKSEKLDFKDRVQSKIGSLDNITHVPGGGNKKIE
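Aggregation was driven by heparin (20 uM final) acting on recombinant tau […] bearing P301L in 100 mM sodium acetate pH 7; fibrils were detected with Thioflavin T.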
GoLoco inh red = qHTS Assay for Inhibitors of RGS12 GoLoco Motif Activity (Red Fluorophore) | 0.44% of 230,000 active | Guanine nucleotide-binding protein G(i) subunit alpha-1 (Homo sapiens), P63096 | Gai1:RGS12 GoLoco peptide FP, rhodamine, 10 min | Potency, µM (top dose mostly 61.6 µM), for inactives: at the highest dose activity, negative = inhibition, most hits filed as inhibitors; active = well fitted inhibition curve with a large enough effect, not every such curve was filed as active; inactive = no such curve, though single readings can be large or run the other way; also: nearly all actives have a fitted effect of over 30% in size
Target sequence (P63096 whole entry, looked up): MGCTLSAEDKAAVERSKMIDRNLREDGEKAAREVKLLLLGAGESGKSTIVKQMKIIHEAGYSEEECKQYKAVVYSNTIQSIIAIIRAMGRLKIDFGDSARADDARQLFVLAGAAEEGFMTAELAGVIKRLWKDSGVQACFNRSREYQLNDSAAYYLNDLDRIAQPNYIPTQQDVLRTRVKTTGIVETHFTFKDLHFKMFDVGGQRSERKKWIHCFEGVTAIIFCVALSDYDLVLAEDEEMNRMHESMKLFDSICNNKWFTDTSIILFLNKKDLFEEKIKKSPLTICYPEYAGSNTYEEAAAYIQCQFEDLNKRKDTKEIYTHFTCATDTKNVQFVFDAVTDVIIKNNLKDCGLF
TRb SRC2 PPI = qHTS for Inhibitors of the Interaction of Thyroid Hormone Receptor and Steroid Receptor Coregulator 2; Thyroid hormone receptor beta (Homo sapiens), P10828; TRbeta-SRC2 peptide binding, fluorescence polarization; receptor liganded with 1 µM T3; Potency, µM (titrated, usually from 106 µM), for inactives: at the highest dose activity change, negative = inhibition, most hits filed as inhibitors; 0.065% of 280,000 active; AID 1469, 2008;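 also: plate controls were bound peptide for no effect and peptide without receptor for full effect; nearly all actives have a fitted effect of over 50% in size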
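Binding of a 20-amino-acid Texas Red SRC2 peptide (20 nM) to TRb ligand-binding domain (0.6 uM) with agonist T3 at 1 uM was followed by fluorescence polarization after a 5 hr room-temperature incubation.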
Tau fibril FP = qHTS for Inhibitors of Tau Fibril Formation, Fluorescence Polarization | 0.39% of 280,000 active | K18 P301L tau heparin fibrillization, Alexa594 FP, 6 h | Potency, µM (doses to about 57.7 µM), for the others: at the top dose activity, negative = inhibition, actives largely listed as inhibitors | AID 1468, 2008; also: nearly all actives have a fitted effect of over 55% in size
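Human tau K18 […] P301L fragment, 15 uM unlabeled plus 0.24 uM Alexa 594-labeled tau (final), with compound and 20 uM heparin in 100 mM sodium acetate pH 7; 6 hr at 37 C, then Alexa 594 FP read.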
An asterisk follows results filed as active; ? = inconclusive; . = no result given; ! = not confirmed by another sample; [ ] = dose if it differs, or a comment. Unless noted, calls follow the shape of the dose curve; as a rule, active = well fitted curve in the direction sought with a large enough effect; inconclusive = small, poorly fitted or top-dose-only effect, or another doubt; inactive = no such curve, though single readings can be large; an effect the other way counts as inactive or inconclusive. Unless noted, % is scaled to controls: 0 for no effect and ±100 for the full control effect; potency is read from the fitted curve at half-maximal effect.

SMILES	Tau fluor cs	TR SRC2 fluor cs	Tau ThT inhib	GoLoco inh red	TRb SRC2 PPI	Tau fibril FP
BrC(c1cccc2ccccc12)c1cccc2ccccc12	.	.	.	-3%[14.2 µM]	.	.
COc1ccc(S(=O)(=O)Cc2ccc(C(=O)NC3CCCCC3)o2)cc1	-21%	5.6µM*[quencher]	-16%	.	-24%	-3%
C[C@@]12CC(=O)[C@@H]3[C@@H](CCC4=CC(=O)CC[C@]43C)[C@@H]1CC=C2CC(=O)O	.	.	.	6%[14.2 µM]	.	.
N#Cc1c(N)sc(=S)c2c1CCN(Cc1ccccc1)C2	?	?	1.3µM*	-57%	?	?
CCOC(=O)c1[nH]c2ccccc2c1NC(=O)c1ccccc1OCC	14µM*[quencher]	-4%	?	.	-2%	7%
Cc1ccc(-n2ncc(C(=O)NCCCN3CCN(c4cccc(Cl)c4)CC3)c2-n2cccc2)cc1	-22%	0%	?	.	0%	17%
O=C(Nc1ccccc1)c1ccc(CSc2ncccn2)cc1	-11%	1%	?	2.2µM*	1%	-5%
Cc1cccc(-c2nnc(SCC(=O)NC3CCCCC3)o2)c1	-15%	-3%	-11%	.	3%	-5%
CCOc1ccc(C(=O)NCCSc2c(C)[nH]c3ccccc23)cc1OCC	14µM*[quencher]	-2%	?	.	-7%	?
Cc1ccc(-c2nn3c(-c4ccccc4)nnc3c3ccccc23)cc1	-17%	4%	?	.	-2%	-13%
CCOc1ccc2nc3sc(C(=O)N4CCOCC4)c(N)c3cc2c1	?	0%	7.1µM*	1%	0%	?
O=S(=O)(O)c1ccccc1	.	0%	.	1%	-12%	.
Clc1ccc(-c2nnnn2-c2ccc(Cl)cc2)cc1	3%	-5%	6%	0%	-1%	6%
O=C(CCCc1ccccc1)Nc1cccc(C(=O)O)c1	4%	-2%	6%	6%	5%	3%
O=C1CCCC2=C1C1(O)C(=O)c3ccccc3C1(O)O2 (stereo not drawn)	-15%	1%	3.5µM*	-2%	-29%	?
Cc1ccc(C)c(S(=O)(=O)Nc2cc(SCC(=O)O)c(O)c3ccccc23)c1	?	-22%	3.5µM*	0%	?	7.9µM*
O=C(NCCc1nc2ccccc2n1Cc1ccc(Cl)cc1Cl)c1ccco1	-14%	-30%	?	.	6%	1%
Oc1ccc(N=Nc2c(O)ccc3ccccc23)cc1	11µM*[quencher]	-1%	2.5µM*	181%	10%	?
O=c1cc(-c2ccccc2)[nH]c2ccccc12	-7%	-1%	-10%	6%	-2%	-5%
O=C1NN(c2ccccc2)C(=O)/C1=C\c1cccc(OC(=O)c2cccs2)c1	-25%	-7%	16µM*	-22%	-1%	?
COc1cccc(NC2=Nc3cccc4cccc2c34)c1	?	4%	11µM*	0%	6%	15%
CC1CCN(S(=O)(=O)c2ccc3c(c2)N(CC(=O)NC(C)C)C(=O)CO3)CC1	4%	-2%	2%	.	3%	3%
COC(=O)c1sc(NC(=O)CSc2n[nH]c(N)n2)c(C(=O)OC)c1C	-11%	-3%	-6%	6%	2%	-4%
Cc1cc(C)c(NS(=O)(=O)c2ccc(-c3coc(C)n3)cc2)c(C)c1	-3%	0%	6%	.	2%	3%
CN(C)c1ccc(/C=C/C(=O)c2ccccc2)cc1[N+](=O)[O-]	?	-7%	10µM*	-4%	9%	4%
SMILES	Tau fluor cs	TR SRC2 fluor cs	Tau ThT inhib	GoLoco inh red	TRb SRC2 PPI	Tau fibril FP
CCOc1ccc2nc(/N=C/c3c(C)[nH]n(-c4ccccc4)c3=O)sc2c1	?	-3%	14µM*	13%	2%	?
CCc1cccc(NC(=O)c2ccc(CN3C(=O)C(C)=C(c4ccc(OC)cc4)S3(=O)=O)cc2)c1	-7%	-20%	3%	.	5%	-9%
CC(=O)c1ccc(NC(=O)Nc2ccc3c(c2)N(C)C(=O)CS3)cc1	13µM*[quencher]	0%	?	43%	1%	-3%
CC(=O)CCc1c(C)c2cccc(C)c2[nH]c1=O	-14%	-1%	-12%	6%	-9%	-4%
COc1ccc(-n2cnc3cc(C(=O)NC4CCCCCC4)ccc32)cc1	-10%	?	-17%	.	-12%	3%
Fc1cccc2sc(Nc3nc4cc5c(cc4s3)OCO5)nc12	7.9µM*[quencher]	-3%	7.9µM*	-2%	-2%	-2%
CC(=O)c1ccc(N2CCN(C(=O)Nc3ccc(C(C)C)cc3)CC2)cc1	?	0.032µM*![quencher]	?	0%	-2%	-6%
COc1ccc2[nH]c(C)cc(=O)c2c1	-1%	-3%	5%	-4%	-5%	11%
Cc1cccc(N=Nc2ccc(O)c3ncccc23)c1	-26%	-3%	2µM*	4%	3%	?
Oc1cccc(/C=N/Nc2cccc3cccnc23)c1	16µM*[quencher]	-1%	14µM*	2%	1%	?
CCSCCc1nnc(NC(=O)Nc2cccc(C(F)(F)F)c2)s1	?	-2%	6%	4%	5%	11µM*
ICCc1ccccc1	.	-1%	.	3.2µM*	1%	.
Cc1noc(C)c1-c1cc(Nc2ccccc2)ncn1	.	.	.	6%	.	.
FC(F)(F)c1cc(CO[C@H]2CCCN[C@H]2c2ccccc2)cc(C(F)(F)F)c1	-17%	-4%	?	2%	-3%	-15%
CC1(C)CC(=O)C2=C(C1)NC1=C(C(=O)c3ccccc31)C2c1ccc(O)cc1 (stereo not drawn)	?	-6%	18µM*	5%	-1%	14%
CCOc1c(Nc2ccccc2O)c(=O)c1=O	1%	-2%	-2%	4%	3%	1%
C=CC(=O)OCC[N+](C)(C)C	.	-2%[201 µM]	.	.	2%[201 µM]	.
COC(=O)C1=C(C)N(c2cccc(OC)c2)C(=O)/C1=C\c1ccco1	-20%	-1%[53 µM]	?	6%	3%[53 µM]	-11%
